# According to the supplement of paper PMC13380429:
# A number with no mark means an inactive call.
# System: Vero E6 infected with SARS-CoV-2
# Assay: inhibition of SARS-CoV-2 cytopathic effect; higher = more antiviral protection, active = above 15
# Conditions: 48 h
SMILES,inhibition of SARS-CoV-2 cytopathic effect (1 nM),inhibition of SARS-CoV-2 cytopathic effect (8.33 nM),inhibition of SARS-CoV-2 cytopathic effect (100 nM),inhibition of SARS-CoV-2 cytopathic effect (833.33 nM),inhibition of SARS-CoV-2 cytopathic effect (10000 nM)
CCOCCOc1ccccc1C(N)=O [etosalamide],-2.2%,-0.59%,-5.45%,-5.67%,-2.33%
Cc1cc2nc3c(=O)[nH]c(=O)nc-3n(C[C@H](O)[C@H](O)[C@H](O)COP(=O)(O)O)c2cc1C [riboflavin-5-phosphate-sodium],0.5%,3.45%,-0.48%,1.47%,0.24%
Cn1c(Nc2ccc(C(F)(F)F)cc2)nc2cc(Oc3ccnc(-c4ncc(C(F)(F)F)[nH]4)c3)ccc21,0.79%,1.69%,0.4%,0.16%,4.48%
Nc1nc(-c2ccc(Cl)c(Cl)c2)c(-c2ccncc2)s1,-1.24%,1.18%,-2.7%,-2.03%,-0.28%
C[C@@H](N)[C@H]1CC[C@H](C(=O)Nc2ccncc2)CC1,-2.16%,-4.44%,-2.01%,2.02%,-3.54%
Cc1cccc(-c2n[nH]cc2-c2ccc(F)c(-c3cnn(CCO)c3)c2)n1,3.99%,1.16%,-2.29%,-0.9%,-3.66%
CC[C@H](C)[C@H](N)C1=N[C@H](C(=O)N[C@@H](CC(C)C)C(=O)N[C@H](CCC(=O)O)C(=O)N[C@H](C(=O)N[C@H]2CCCCNC(=O)[C@H](CC(N)=O)NC(=O)[C@@H](CC(=O)O)NC(=O)[C@H](Cc3cnc[nH]3)NC(=O)[C@@H](Cc3ccccc3)NC(=O)[C@H]([C@@H](C)CC)NC(=O)[C@@H](CCCN)NC2=O)[C@@H](C)CC)CS1 [bacitracin],-0.71%,2.89%,-2.3%,-1.54%,-0.85%
O=C1c2c(O)ccc(O)c2C(=O)c2c(NCCNCCO)ccc(NCCNCCO)c21 [mitoxantrone],0.83%,0.03%,-2.74%,-4.43%,-11.1%
CN1CC[C@@H](NC(=O)Nc2ccc(C#N)cc2)C[C@@H]1c1nc2ccccc2[nH]1 [glasdegib],2.8%,1.32%,1.05%,-0.41%,1.71%
Nc1nc(F)nc2c1ncn2[C@@H]1O[C@H](CO)[C@@H](O)[C@@H]1O [fludarabine],-1.26%,-3.11%,-2.43%,1.66%,-0.43%
COc1cc2ncnc(Nc3ccc(F)c(Cl)c3)c2cc1NC(=O)/C=C/CN1CCCCC1 [dacomitinib],-4.89%,-7.71%,-13.6%,-15.7%,-20.6%
O=C1Cc2c([nH]c3ccc(Br)cc23)-c2ccccc2N1 [kenpaullone],-1.82%,-2.19%,0.37%,0.56%,12%
"O=[N+]([O-])/C=C/c1ccc2c(c1)OCO2 [3,4-methylenedioxy-beta-nitrostyrene]",-1.15%,0.64%,-1.64%,-3.16%,7.29%
COc1ccc2c(C)nc(Nc3nc(C)c(C)c(O)n3)nc2c1 [madrasin],-1.29%,0.26%,1.24%,0.66%,30.8% (active)
CCN(CC)C(=O)[C@@]1(c2ccccc2)C[C@H]1CN [milnacipran],-4.3%,-3.38%,-4.94%,-0.26%,1.05%
Clc1cccc(N2CCNCC2)c1,-1.68%,-2.45%,-0.72%,-3.2%,-2.99%
Cc1ccc(CNc2ncnc3ccc(-c4ccc(CO)o4)cc23)o1,-1.31%,0.26%,0.15%,-0.45%,1.88%
C[N+](C)(C)CC[N+]1(C)Cc2c(Cl)c(Cl)c(Cl)c(Cl)c2C1 [chlorisondamine-diiodide],0.2%,-3.86%,-0.88%,1.41%,-1.63%
